Results published in PubChem BioAssay (NCATS).
Unmarked numbers belong to inactive results. Results filed as inconclusive are left out. Active and inactive are the calls of the source. The call rests on the fitted dose curve; in most records, active means well fitted curve in the direction sought with a large enough effect; inconclusive means small, poorly fitted or top-dose-only effect, or another doubt; inactive means no such curve, though single readings can be large; an effect the other way counts as inactive or inconclusive.

How the values were obtained:
[1] = P-glycoprotein substrates identified in KB-8-5-11 adenocarcinoma cell line, qHTS therapeutic library screen (AID 1346987); further: nearly all actives have a fitted effect of over 65% in size; further: potency means the concentration at half of the fitted maximal effect
In short: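 Human cervical adenocarcinoma KB-8-5-11 cells, selected in colchicine to over-express P-gp and assayed without it, were exposed for 72 h to titrated compounds. An ATP-based luminescent viability signal gave AC50.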

[2] = system: Zika virus NS2B-NS3 protease (linked construct); assay: Primary screen NINDS Rhodamine qHTS for Zika virus inhibitors (AID 1347160); further: nearly all actives have a fitted effect of over 55% in size
In short: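 Single-chain NS2B-NS3 protease, 25 nM, pH 8.0; compounds preincubated 15 min. Activity: Rhodamine110 release from 1.5 microM substrate over 15 min, room temperature, data fitted to 4-parameter Hill.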

[3] = target: Calcium and integrin-binding protein 1 (Homo sapiens) (UniProt Q99828); assay: Primary qHTS for Identification of Calcium Integrin Binding Protein 1 (CIB1) Competitor (AID 1508620);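 further: GST tagged CIB1 binding a fluorescein labelled alphaIIb integrin peptide tracer; top concentration of the series differs between compounds; on the % scale 0 is the no-effect control and ±100 the full control effect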
Chain of Calcium and integrin-binding protein 1 (Homo sapiens) (Q99828 whole entry, looked up): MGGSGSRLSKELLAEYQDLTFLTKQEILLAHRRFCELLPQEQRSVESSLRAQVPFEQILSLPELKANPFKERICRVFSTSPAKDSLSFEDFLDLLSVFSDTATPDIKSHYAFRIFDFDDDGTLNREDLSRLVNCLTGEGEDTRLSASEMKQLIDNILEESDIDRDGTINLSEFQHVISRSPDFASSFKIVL
In short: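 Fluorescence polarization competition: CIB1-GST (1 uM final) preincubated with compound 15 min at room temperature, then FITC-labeled alphaIIb peptide (100 nM final) added for another 15 min. Polarization read at Ex 480/Em 540.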

[4] = Primary qHTS for inhibitors of nuclear receptor binding SET domain protein 2 (NSD2) in an isogenic RCH-ACV NSD2 p.E1099K mutant (9B) (AID 1645876); further: nearly all actives have a fitted effect of over 70% in size; further: potency means the concentration at half of the fitted maximal effect
[5] = target: Phospholipid hydroperoxide glutathione peroxidase GPX4 (Homo sapiens) (UniProt P36969); assay: Primary qHTS Assay for Inhibitors of Recombinant Selenoprotein Glutathione Peroxidase 4 (GPX4) (AID 1845192); further: nearly all actives have a fitted effect of over 65% in size
Chain of Phospholipid hydroperoxide glutathione peroxidase GPX4 (Homo sapiens) (P36969 whole entry, looked up): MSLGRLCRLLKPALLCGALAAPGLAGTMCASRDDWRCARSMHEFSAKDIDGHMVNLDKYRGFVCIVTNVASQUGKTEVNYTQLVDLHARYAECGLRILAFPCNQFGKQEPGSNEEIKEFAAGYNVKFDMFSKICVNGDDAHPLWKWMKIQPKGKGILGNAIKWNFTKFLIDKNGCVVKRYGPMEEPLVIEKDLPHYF
In short: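 qHTS, GR-coupled: GPX4 200 nM + cpd 30 min RT → GSH 1 mM, NADPH 0.5 mM, GR 100 nM → CHP 0.5 mM start; fluor 340/450 at t0 and t15 min; no-enzyme wells as control.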

[6] = target: Luciferin 4-monooxygenase (Photinus pyralis) (UniProt P08659); assay: Primary firefly luciferase (FLuc) qHTS assay for identification of artifact compounds. (AID 1845220); settings: outcome: dose series up to 54.1 µM unless noted; further: nearly all actives have a fitted effect of over 60% in size
In short: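 In this counter-screen for luciferase artifacts, test compounds met substrate (10 uM each luciferin and ATP) before 10 nM enzyme started the reaction. Light output was measured 5 min later.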

[7] = system: Nanoluciferase (engineered Oplophorus gracilirostris luciferase); assay: Primary Nanoluciferase (NLuc) qHTS assay for identification of artifact compounds. (AID 1845222);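 further: NLuc secreted into diluted conditioned medium of S16 cells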
In short: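 Using secreted nanoluciferase in S16 culture medium (0.22 um filtered, 1:55 dilution), compounds were preincubated 15 min at RT. Signal was generated with Nano-Glo reagent (1:100) over 5 min.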

[8] = system: CRL-7250; assay: Cytotoxic Profiling of Annotated Libraries Using Quantitative High-Throughput Screening (AID 1296008); settings: Five cell lines viability, CellTiter-Glo ATP luminescence, 48-72 h; max response: stronger effect = lower value; further: nearly all actives have a fitted effect of over 60% in size; further: potency means the concentration at half of the fitted maximal effect; on max response: on the % scale 0 is the no-effect control and ±100 the full control effect
In short: (§1)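 Compounds were pin-transferred onto cells and incubated 48 or 72 hr at 37 degree Celsius, 95% humidity. CellTiter-Glo was added, plates sat 10 min at room temperature, then ATP-coupled luminescence was imaged as the viability read-out.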

[9] = system: HEK293; assay: as above; settings: Five cell lines viability, CellTiter-Glo ATP luminescence, 48-72 h; max response: stronger effect = lower value
In short: as §1

[10] = system: HaCat; assay: as above; settings: Five cell lines viability, CellTiter-Glo ATP luminescence, 48-72 h; max response: stronger effect = lower value
In short: as §1

[11] = system: NIH3T3; assay: as above; settings: Five cell lines viability, CellTiter-Glo ATP luminescence, 48-72 h; max response: stronger effect = lower value
In short: as §1

[12] = system: C33A; assay: Primary qHTS to identify gynecologic anti-cancer compounds using libraries of approved drugs and bioactive compounds (AID 1345084); settings: Gynecologic cancer cell panel viability, ATPlite luminescence, 48 h; series mostly up to 57.5 µM; further: nearly all actives have a fitted effect of over 55% in size; further: potency means the concentration at half of the fitted maximal effect
In short: (§2)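 Cells, 1,000 per well, were allowed to settle for 16 h at 37 C before compound addition. Five concentrations were tested for 48 h, and viability was read by ATPlite luminescence after 15 min at room temperature.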

[13] = system: Es-2; assay: as above; settings: Gynecologic cancer cell panel viability, ATPlite luminescence, 48 h; series mostly up to 57.5 µM
In short: as §2

[14] = system: Hek293T; assay: as above; settings: Gynecologic cancer cell panel viability, ATPlite luminescence, 48 h, control line for the selectivity index; series mostly up to 57.5 µM
In short: as §2

[15] = system: OV90; assay: as above; settings: Gynecologic cancer cell panel viability, ATPlite luminescence, 48 h; series mostly up to 57.5 µM
In short: as §2

[16] = system: PA-1; assay: as above; settings: Gynecologic cancer cell panel viability, ATPlite luminescence, 48 h; series mostly up to 57.5 µM
In short: as §2

[17] = system: Tov-21-G; assay: as above; settings: Gynecologic cancer cell panel viability, ATPlite luminescence, 48 h; series mostly up to 57.5 µM
In short: as §2

[18] = Primary redox qHTS assay for identification of artifact compounds. (AID 1845223);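 further: 0% = DMSO and 100% = reference compound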
In short: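 Redox-cycling detection via DTT (250 uM final) oxidation coupled to Amplex Red (25 uM)/HRP (250 mU/mL) in HBSS. 15 min preincubation plus 30 min after DTT, room temperature. Ex/Em 525/598 nm; 4-parameter Hill fit against DMSO and 10 uM DA3003.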

[19] = system: CASKI; assay: Primary qHTS to identify gynecologic anti-cancer compounds using libraries of approved drugs and bioactive compounds (AID 1345084); settings: Gynecologic cancer cell panel viability, ATPlite luminescence, 48 h; series mostly up to 57.5 µM; further: nearly all actives have a fitted effect of over 55% in size; further: potency means the concentration at half of the fitted maximal effect
In short: as §2

[20] = system: Tov112D; assay: as above; settings: Gynecologic cancer cell panel viability, ATPlite luminescence, 48 h; series mostly up to 57.5 µM
In short: as §2

CNc1ccc2oc(C[C@H]3O[C@@]4(CC[C@H]3C)O[C@H](C(C)C(=O)c3ccc[nH]3)[C@H](C)C[C@H]4C)nc2c1C(=O)O (stereo partly specified)
Potency [1]: 2.06 µM (active)
Potency [2]: inactive
Potency [3]: inactive
Potency [4]: 16.3 µM (active)
Potency [5]: inactive
outcome [6]: inactive
Potency [7]: inactive
Potency [8]: 5.8 µM (active)
Potency [9]: 1.3 µM (active)
Potency [10]: 7.31 µM (active)
Potency [11]: 3.66 µM (active)
Potency [12]: 11.2 µM (active)
Potency [13]: 10 µM (active)
Potency [14]: 8.91 µM (active)
Potency [15]: 12.6 µM (active)
Potency [16]: 4.47 µM (active)
Potency [17]: 11.2 µM (active)

CC(=O)OC[C@]12C[C@H](O)C(C)=C[C@H]1O[C@@H]1[C@H](O)[C@@H](O)[C@@]2(C)[C@]12CO2
Potency [1]: 4.04 µM (active)
Potency [2]: inactive
Potency [4]: 0.898 µM (active)
Potency [5]: inactive
outcome [6]: inactive
Potency [7]: inactive
Potency [18]: inactive
Potency [8]: 4.04 µM (active)
Potency [9]: 1.01 µM (active)
Potency [10]: 10.1 µM (active)
Potency [11]: 1.43 µM (active)
Potency [12]: 5.62 µM (active)
Potency [19]: 7.94 µM (active)
Potency [13]: 6.31 µM (active)
Potency [14]: 1.78 µM (active)
Potency [15]: 12.6 µM (active)
Potency [16]: 2 µM (active)
Potency [17]: 8.91 µM (active)
Potency [20]: 10 µM (active)

O=C(OC[C@H]1O[C@@H](Oc2ccc(O)cc2CO)[C@H](O)[C@@H](O)[C@@H]1O)c1ccccc1
Potency [1]: inactive
Potency [4]: inactive
Potency [5]: inactive
outcome [6]: inactive
Potency [7]: inactive
Potency [18]: inactive
max response [8]: 2.78%
max response [9]: 0.485%
max response [10]: -28.3%
Potency [12]: inactive
Potency [19]: inactive
Potency [13]: inactive
Potency [14]: inactive
Potency [15]: inactive
Potency [16]: inactive
Potency [17]: inactive
Potency [20]: inactive

C[C@H](CCC(=O)O)C[C@H](C)C[C@H](C)C(=O)/C=C(\O)[C@H](C)C[C@H](C)C/C=C/[C@@H](C)[C@@H](O)[C@@H](C)[C@@H](O)C[C@@H]1CC[C@@](C)([C@H]2CC[C@@](C)([C@@H](C)O)O2)O1
Potency [2]: inactive
Potency [3]: inactive
Potency [4]: 7.09 µM (active)
outcome [6]: inactive
Potency [7]: inactive
Potency [18]: inactive
Potency [8]: 3.17 µM (active)
Potency [9]: 5.02 µM (active)
max response [10]: -1.41%
Potency [12]: inactive
Potency [19]: inactive
Potency [13]: inactive
Potency [14]: inactive
Potency [16]: inactive
Potency [20]: inactive

COC1CC(O[C@H]2CC[C@@]3(C)C(CCC4C3CC[C@]3(C)[C@@H](C5=CC(=O)OC5)CC[C@]43O)C2)OC(C)C1O (stereo partly specified)
Potency [1]: 0.1 µM (active)
Potency [2]: inactive
Potency [3]: inactive
Potency [4]: 0.0142 µM (active)
Potency [5]: inactive
outcome [6]: inactive
Potency [7]: inactive
Potency [18]: inactive
Potency [8]: 0.0317 µM (active)
Potency [9]: 0.0796 µM (active)
Potency [10]: 0.178 µM (active)
max response [11]: -0.0473%
Potency [12]: 0.1 µM (active)
Potency [19]: 0.141 µM (active)
Potency [13]: 0.158 µM (active)
Potency [14]: 0.141 µM (active)
Potency [15]: 0.398 µM (active)
Potency [17]: 0.0891 µM (active)
